KB-3-1 cytotox – qHTS assay for MDR1-selective chemotherapeutics: Primary screen using the parental adenocarcinoma cell KB-3-1. KB-3-1 viability, CellTiter-Glo ATP luminescence, 72 h. Potency, µM (series often up to 46.1 µM), usual class: cytotoxic. hit rate 1.4% among 400,000. AID 1347075, 2019; also: nearly all actives have a fitted effect of over 60% in size
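72 h, 37 °C compound treatment of KB-3-1 parental cells; CellTiter-Glo added, 10 min, luminescence read. Data corrected against DMSO-only plates and normalized before curve fitting.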
KCNH2 WT inh – qHTS for Inhibitors of KCHN2 3.1: Wildtype qHTS. AID 720551, 2013. hit rate 0.37% among 340,000. Voltage-gated inwardly rectifying potassium channel KCNH2 (Homo sapiens), Q12809. U2OS, BacMam KCNH2, thallium flux FluxOr; stronger effect = lower value. activity change, % at 1.84 µM;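 active = maximum activity change below -70%; inconclusive = maximum activity change between -70% and -50%; inactive = maximum activity change above -50%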
Target sequence (Q12809 whole entry, looked up): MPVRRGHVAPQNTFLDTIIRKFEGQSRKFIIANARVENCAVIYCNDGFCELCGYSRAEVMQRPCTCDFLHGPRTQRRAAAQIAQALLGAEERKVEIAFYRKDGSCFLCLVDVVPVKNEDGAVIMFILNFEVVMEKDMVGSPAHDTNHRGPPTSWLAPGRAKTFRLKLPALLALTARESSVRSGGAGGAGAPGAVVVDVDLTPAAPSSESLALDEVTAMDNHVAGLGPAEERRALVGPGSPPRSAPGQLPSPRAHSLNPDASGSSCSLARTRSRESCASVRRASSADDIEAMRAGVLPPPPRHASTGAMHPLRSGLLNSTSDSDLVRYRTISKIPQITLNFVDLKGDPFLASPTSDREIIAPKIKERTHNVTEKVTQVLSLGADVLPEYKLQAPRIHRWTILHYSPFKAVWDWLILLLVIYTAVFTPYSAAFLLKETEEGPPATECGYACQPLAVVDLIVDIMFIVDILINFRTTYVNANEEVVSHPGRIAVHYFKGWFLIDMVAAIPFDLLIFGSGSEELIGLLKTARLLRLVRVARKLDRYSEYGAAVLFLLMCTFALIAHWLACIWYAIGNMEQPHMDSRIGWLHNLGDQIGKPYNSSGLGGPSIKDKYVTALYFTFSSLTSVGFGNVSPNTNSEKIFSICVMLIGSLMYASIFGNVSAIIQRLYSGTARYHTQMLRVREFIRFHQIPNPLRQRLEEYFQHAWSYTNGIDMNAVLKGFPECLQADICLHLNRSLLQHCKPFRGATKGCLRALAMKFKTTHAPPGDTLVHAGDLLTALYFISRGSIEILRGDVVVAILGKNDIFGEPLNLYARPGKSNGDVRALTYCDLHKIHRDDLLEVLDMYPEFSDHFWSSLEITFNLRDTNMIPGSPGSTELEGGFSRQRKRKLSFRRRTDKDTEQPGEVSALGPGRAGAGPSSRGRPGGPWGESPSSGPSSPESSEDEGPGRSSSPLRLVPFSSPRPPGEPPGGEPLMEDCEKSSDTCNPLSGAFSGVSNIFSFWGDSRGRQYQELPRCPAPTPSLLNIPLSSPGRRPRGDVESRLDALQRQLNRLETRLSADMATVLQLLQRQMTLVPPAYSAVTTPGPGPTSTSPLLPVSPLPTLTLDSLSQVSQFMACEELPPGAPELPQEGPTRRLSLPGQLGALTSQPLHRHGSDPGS
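U2OS cells were transduced with wild-type KCNH2 virus (2.03 x 10^8 / mL) for 4 h at room temperature, then cultured overnight at 37 C. Thallium flux was read with FluxOr dye. Rate constants were normalized to DMSO controls.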
SW480 rerep – A quantitative high throughput screen for small molecules that induce DNA re-replication in SW480 colon adenocarcinoma cells; SW480 DNA re-replication, Hoechst DNA content imaging, 48 h; Potency, µM (titrated, usually from 46.1 µM), actives largely listed as activators; hit rate 1.8% among 340,000; AID 624297, 2012; also: nearly all actives have a fitted effect of over 55% in size
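Readout is total intensity of Hoechst-stained nuclei, excited at 405 nm and collected at 500-530 nm. Compound treatment lasted 48 hr at 37 C in 5% CO2 before staining.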
KCNH2 3.1 block – qHTS for Inhibitors of KCHN2 3.1: Mutant qHTS; Potassium voltage-gated channel subfamily H member 2, brain isoform KCNH2 3.1 (human); U2OS KCNH2 3.1, thallium flux FluxOr; stronger effect = lower value; activity change, % (tested at about 1.8 µM); hit rate 0.95% among 340,000;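 active = maximum activity change below -70%; inconclusive = maximum activity change from -70% to -50%; inactive = maximum activity change above -50%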;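 also: thallium influx rate constant from kinetic fluorescence after stimulation buffer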
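Measured as rate of thallium-driven FluxOr signal in transduced U2OS cells carrying the 3.1 channel, read kinetically for 2 min upon stimulation; values are rate constants scaled to DMSO control wells.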
MCF10A rerep – A quantitative high throughput screen for small molecules that induce DNA re-replication in MCF 10a normal breast cells | AID 624296, 2012 | Potency, µM (titrated, usually from 46.1 µM), most hits filed as activators | hit rate 2.9% among 350,000 | MCF 10A DNA re-replication, Hoechst nuclear intensity, 48 h; also: nearly all actives have a fitted effect of over 50% in size
KB-V1 cytotox – qHTS assay for MDR1-selective chemotherapeutics: Primary screen using the drug-selected MDR subline cells KB-V1; AID 1347076, 2019; Potency, µM (titrated, usually from 46.1 µM), hits mostly cytotoxic; KB-V1 MDR cells viability, CellTiter-Glo, 72 h; hit rate 3.4% among 400,000; also: nearly all actives have a fitted effect of over 60% in size
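Compound-treated KB-V1 multidrug-resistant cells, 72 h, 37 degrees C; viability by CellTiter-Glo. Fitted qHTS curves give the values.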
A number is an active result. A selection: hits, their analogues and other compounds. The true share with any hit is near 7.6%. Unless noted, calls follow the shape of the dose curve; as a rule, active = well fitted curve in the direction sought with a large enough effect; inconclusive = small, poorly fitted or top-dose-only effect, or another doubt; inactive = no such curve, though single readings can be large; an effect the other way counts as inactive or inconclusive.

`CCC12CN3CC(C)(CN(C1)C3c1c[nH]c3ccccc13)C2=O` (stereo not drawn) gave KB-3-1 cytotox inactive and KB-V1 cytotox inactive.
For CC(C)CC(=O)Nc1ccc2nn(-c3ccccc3)nc2c1 the results were KB-3-1 cytotox inactive, KCNH2 WT inh inactive, SW480 rerep inactive, KCNH2 3.1 block inactive, MCF10A rerep inactive and KB-V1 cytotox 16µM.
For Cn1cc2ccc(-c3ccc4ncnc(NCc5cccs5)c4c3)cc2n1 the results were KB-3-1 cytotox inactive and KB-V1 cytotox inactive.
COc1ccc(N(CC(=O)Nc2cc(Cl)ccc2C)S(=O)(=O)c2c(C)n[nH]c2C)cc1 was read as KB-3-1 cytotox 9.2µM, KCNH2 WT inh inactive, SW480 rerep inactive, KCNH2 3.1 block inactive, MCF10A rerep inactive and KB-V1 cytotox inactive.
`CCOC(=O)C1CCN(C(=O)CN(C)S(=O)(=O)c2ccc3c(c2)c(=O)n(C)c(=O)n3C)CC1` gave KB-3-1 cytotox inactive, KCNH2 WT inh inactive, SW480 rerep inactive, KCNH2 3.1 block inactive, MCF10A rerep inactive and KB-V1 cytotox inactive.
Screening Cc1nn(Cc2ccc(Cl)cc2)c(C)c1NC(=O)CSc1nc2c(c(C(F)(F)F)n1)CCc1ccccc1-2 returned KB-3-1 cytotox inactive, KCNH2 WT inh inactive, SW480 rerep inconclusive, KCNH2 3.1 block inactive, MCF10A rerep inconclusive and KB-V1 cytotox 8.2µM.
For O=C(COC(=O)C1(c2ccccc2F)CCCC1)N1CCc2ccccc21 the results were KB-3-1 cytotox inactive, KCNH2 WT inh inactive, SW480 rerep inactive, KCNH2 3.1 block inactive, MCF10A rerep inactive and KB-V1 cytotox inactive.
Screening CCN(CC)c1ccc(/C=N/NC(=O)C(O)c2ccccc2)cc1 (stereo not drawn) returned KB-3-1 cytotox inactive, KCNH2 WT inh inactive, SW480 rerep inactive, KCNH2 3.1 block inactive, MCF10A rerep inactive and KB-V1 cytotox inactive.
For CCOc1cc(C(=O)OCc2ccc(C(=O)OC)o2)cc(Br)c1OC the results were KB-3-1 cytotox inactive, KCNH2 WT inh inactive, SW480 rerep inactive, KCNH2 3.1 block inactive, MCF10A rerep inactive and KB-V1 cytotox inactive.
For CCOc1cccc(C(=O)Nc2ccc3oc(Cc4ccc(Cl)cc4)nc3c2)c1 the results were KB-3-1 cytotox inconclusive, KCNH2 WT inh inactive, SW480 rerep inconclusive, KCNH2 3.1 block inactive, MCF10A rerep inconclusive and KB-V1 cytotox inconclusive.
`CC1(C)c2ccccc2C(=O)c2ccccc21` gave KB-3-1 cytotox inactive, KCNH2 WT inh inactive, SW480 rerep inactive, KCNH2 3.1 block inactive, MCF10A rerep inactive and KB-V1 cytotox inactive.
For Cc1c(Cl)cccc1NC(=O)CNc1cccc(S(=O)(=O)N(C)C)c1 the results were KB-3-1 cytotox inactive, KCNH2 WT inh inactive, SW480 rerep inactive, KCNH2 3.1 block inactive, MCF10A rerep inactive and KB-V1 cytotox 16.4µM.
`CCOC(=O)c1cc([N+](=O)[O-])sc1NC(=O)c1ccc(S(=O)(=O)N2CC3(C)CC2CC(C)(C)C3)cc1` (stereo not drawn) gave KB-3-1 cytotox 4.6µM, KCNH2 WT inh inactive, SW480 rerep inconclusive, KCNH2 3.1 block inactive, MCF10A rerep inconclusive and KB-V1 cytotox inconclusive.
Screening CCCCCCCCCC[n+]1cc(Br)cc(Br)c1 returned KB-3-1 cytotox inconclusive and KB-V1 cytotox inactive.
For CCOc1ncccc1C(=O)Nc1ccccc1C(=O)NCc1ccc2c(c1)OCO2 the results were KB-3-1 cytotox inactive, KCNH2 WT inh inactive, SW480 rerep inactive, KCNH2 3.1 block inactive, MCF10A rerep inconclusive and KB-V1 cytotox 5.2µM.
COc1cccc2[nH]c3c(N4CCC(C(N)=O)CC4)ncnc3c12 was read as KB-3-1 cytotox inactive, KCNH2 WT inh inactive, SW480 rerep inactive, KCNH2 3.1 block inactive, MCF10A rerep inactive and KB-V1 cytotox inactive.
COc1ccc2nc(SCC(=O)NC(C)(C)C)[nH]c2c1 was read as KB-3-1 cytotox inactive, KCNH2 WT inh inactive, SW480 rerep inconclusive, KCNH2 3.1 block inactive, MCF10A rerep 8.2µM and KB-V1 cytotox inactive.
`O=S(=O)(c1ccccc1)c1ncc(C(F)(F)F)cc1Cl` gave KB-3-1 cytotox inactive, KCNH2 WT inh inactive, SW480 rerep inconclusive, KCNH2 3.1 block inactive, MCF10A rerep 6.3µM and KB-V1 cytotox inactive.
Screening O=[N+]([O-])C1C(c2ccccc2)C12c1ccccc1-c1ccccc12 (stereo not drawn) returned KB-3-1 cytotox inconclusive, KCNH2 WT inh inactive, KCNH2 3.1 block inactive and KB-V1 cytotox 5.17µM.
CCCCN(C(=O)COC(=O)CSc1ccc([N+](=O)[O-])cc1)c1c(N)n(CCC)c(=O)[nH]c1=O was read as KB-3-1 cytotox inactive, KCNH2 WT inh inactive, SW480 rerep inactive, KCNH2 3.1 block -115, MCF10A rerep inactive and KB-V1 cytotox inactive.
CC1CCN(C(=O)COC(=O)c2cc(Cl)c3c(c2)OCO3)CC1 was read as KB-3-1 cytotox inactive, KCNH2 WT inh inactive, SW480 rerep inactive, KCNH2 3.1 block inactive, MCF10A rerep inactive and KB-V1 cytotox 21µM.
CCOC(=O)Cn1c(=NC(=O)c2ccc([N+](=O)[O-])s2)sc2ccccc21 was read as KB-3-1 cytotox 4.6µM, KCNH2 WT inh inactive, SW480 rerep inconclusive, KCNH2 3.1 block inactive, MCF10A rerep 3.7µM and KB-V1 cytotox inconclusive.
For CCOc1ccc(/C=C/C(=O)c2c(O)c3ccccc3oc2=O)cc1 the results were KB-3-1 cytotox inactive, KCNH2 WT inh inactive, SW480 rerep inconclusive, KCNH2 3.1 block inactive, MCF10A rerep inconclusive and KB-V1 cytotox 12µM.
Cn1c(=O)c2c(nc(NCC3CCCC(CN)C3)n2Cc2ccc(Cl)cc2Cl)n(C)c1=O (stereo not drawn) was read as KB-3-1 cytotox inconclusive, KCNH2 WT inh inactive, SW480 rerep 4.1µM, KCNH2 3.1 block inactive, MCF10A rerep inconclusive and KB-V1 cytotox inconclusive.
Screening CCOC(=O)C1CCN(C(=O)c2ccccc2N(C)S(C)(=O)=O)CC1 returned KB-3-1 cytotox inactive, KCNH2 WT inh inactive, SW480 rerep inactive, KCNH2 3.1 block -91, MCF10A rerep inactive and KB-V1 cytotox inactive.
CCCCc1ccc(NC(=S)Nc2ccc(Nc3ccc(OC)cc3)cc2)cc1 was read as KB-3-1 cytotox inconclusive, KCNH2 WT inh inactive, SW480 rerep inconclusive, KCNH2 3.1 block inactive, MCF10A rerep 21µM and KB-V1 cytotox 16µM.
For O=C(NC(=S)Nc1cc(-c2nc3ccccc3[nH]2)ccc1Cl)c1ccc2c(c1)OCO2 the results were KB-3-1 cytotox 18µM, KCNH2 WT inh inactive, SW480 rerep 5.8µM, KCNH2 3.1 block inactive, MCF10A rerep 3.3µM and KB-V1 cytotox 7.3µM.
Screening CC1CN(Cc2nc3c(c(=O)[nH]c(=O)n3C)n2CCCc2ccccc2)CC(C)O1 (stereo not drawn) returned KB-3-1 cytotox inactive, KCNH2 WT inh inactive, SW480 rerep inactive, KCNH2 3.1 block inactive, MCF10A rerep inactive and KB-V1 cytotox 3.3µM.

High-throughput results from PubChem BioAssay.
